# Assay results: PubChem BioAssay AID2590 (National Center for Advancing Translational Sciences (NCATS), 2010)
# Values joined by “and” are separate entries in the source; they are usually repeats but may differ in a detail not shown here. Equal values may be shown once. Records with an inconclusive call do not appear. Active and inactive are the calls of the source. Calls follow the shape of the dose curve; as a rule, active = well fitted curve in the direction sought with a large enough effect; inconclusive = small, poorly fitted or top-dose-only effect, or another doubt; inactive = no such curve, though single readings can be large or run the other way.
# Molecular target: Lysosomal acid glucosylceramidase (Homo sapiens) (UniProt P04062)
# Assay: qHTS Assay for Inhibitors and Activators of N370S glucocerebrosidase as a Potential Chaperone Treatment of Gaucher Disease: Primary Screen Confirmation;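 as to activity change, negative = inhibition: 0% = enzyme with DMSO and -100% = no enzyme basal signal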
# Settings: N370S glucocerebrosidase enzyme activity, fluorogenic substrate; series mostly up to 54 µM; activity change, negative = inhibition: at the top concentration
# Description: NIH Chemical Genomics Center [NCGC]
# NIH Molecular Libraries Probe Production Centers Network [MLPCN]
# Assay Submitter (PI): Wei Zheng
# Glucocerebrosidase (GC) catalyzes the hydrolysis of beta-glucocerebroside to glucose and ceramide in lysosomes. Mutations in the glucocerebrosidase gene result in Gaucher disease, an autosomal recessive lysosomal storage disorder. Many of the mutations encountered in patients with Gaucher disease are missense alterations that may cause misfolding, decreased stability and/or mistrafficking of this lysosomal protein. […] These inhibitors include iminosugar analogs and three non-iminosugar inhibitors identified from a previous HTS of 62,000 compounds with the wild type recombinant enzyme. However, the enhancement of enzyme activity by the chaperone action of an enzyme inhibitor must be balanced against the direct inhibition of the enzyme. An enzyme activator could also function as a chaperone by binding to the enzyme and helping to correct its misfolding and mistrafficking. While activators for GC have not yet been identified, they may have better therapeutic potential than inhibitors. Therefore the discovery and development of chemical activators may provide a new strategy for the chaperone therapy.
# We have optimized a new assay using N370S mutant GC derived from the spleen of a Gaucher patient. […] In addition, the MLPCN compound library has expanded, which increases the chance of finding new and better probes.
# NCGC Assay Protocol Summary:
# This is a fluorogenic enzyme assay with 4-methylumbelliferyl-beta-D-glucopyranoside as the substrate and N370S glucocerebrosidase from human spleen homogenate as the enzyme preparation. Upon the hydrolysis of this fluorogenic substrate, the resulting product, […] which can be detected by a standard fluorescence plate reader. Data were normalized to the controls for basal activity (without enzyme) and 100% activity (with enzyme). The AC50 values were determined from concentration-response data modeled with the standard Hill equation.
# Assay buffer: 50 mM citric acid (titrated with potassium phosphate to pH 5.0), 100 mM potassium chloride, 10 mM sodium chloride, 1 mM magnesium chloride, 0.01% Tween-20.
# 1536-well assay protocol:
# (1) Add 2 ul/well of spleen homogenate (27 ug final)
# (2) Add 23 nL compounds in DMSO solution. The final titration was 0.5 nM to 58 uM.
# (3) Add 2 ul of substrate (1 mM final)
# (4) Incubate at 37C for 40 min.
# (5) Add 2 ul stop solution (1M NaOH and 1M Glycine mixture, pH 10)
# (6) Detect the assay plate in a ViewLux plate reader (PerkinElmer) with Ex=365 nm and Em=440nm.
# Keywords: Glucocerebrosidase, beta-glucosidase, Gaucher Disease, pharmacological chaperone, chaperone therapy, high throughput screening, glucocerebrosidase inhibitor, MLSMR, MLSCN, NIH Roadmap, qHTS and NCGC
# Potency is read from the fitted curve at half-maximal effect.
# Lysosomal acid glucosylceramidase (Homo sapiens), sequence (P04062 whole entry N409S): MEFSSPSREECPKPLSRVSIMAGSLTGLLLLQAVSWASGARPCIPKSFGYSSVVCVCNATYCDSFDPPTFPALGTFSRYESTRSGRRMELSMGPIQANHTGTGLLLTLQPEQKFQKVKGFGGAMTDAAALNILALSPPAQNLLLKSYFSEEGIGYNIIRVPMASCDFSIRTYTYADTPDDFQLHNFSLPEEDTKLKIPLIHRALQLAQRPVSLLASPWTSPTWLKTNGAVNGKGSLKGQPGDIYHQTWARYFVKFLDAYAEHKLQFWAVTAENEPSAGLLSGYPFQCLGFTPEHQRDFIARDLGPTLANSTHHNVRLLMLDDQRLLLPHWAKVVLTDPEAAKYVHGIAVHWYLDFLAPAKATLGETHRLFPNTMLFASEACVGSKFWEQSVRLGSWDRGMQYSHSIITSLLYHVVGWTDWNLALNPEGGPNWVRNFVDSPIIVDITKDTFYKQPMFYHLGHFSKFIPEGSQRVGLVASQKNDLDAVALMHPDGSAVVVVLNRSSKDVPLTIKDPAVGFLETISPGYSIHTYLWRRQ
Compound,Potency,"activity change, negative = inhibition"
Cc1ccc2nc(-c3ccc(SCC(=O)N4CCc5ccccc54)nc3)[nH]c2c1,10 µM (active),–
O=C(Nc1cc(Br)ccc1O)c1cnn2c(C(F)F)cc(C3CC3)nc12,–,7.23% (inactive)
S=C(NCCCc1cnc[nH]1)NCCCN(Cc1ccc(Cl)cc1)c1ncc(Br)cn1,1.79 µM (active),–
COc1cccc(NC(=O)CSc2nc3c(sc4ccccc43)c(=O)n2CCCN2CCCC2)c1,–,-26.5% (inactive)
Cc1ccc(S(=O)(=O)N2CCN(c3nc(-c4cccs4)nc4ccccc34)CC2)cc1,259 nM (active) and 730 nM (active) and 366 nM (active),–
CCCCNC(=S)NCCCc1cnc[nH]1,–,-23.1% (inactive)
Cc1ccccc1NC(=O)Nc1ccccn1,–,2.43% (inactive)
Cc1ccc(S(=O)(=O)N2CCN(c3nc(-c4cccnc4)nc4ccccc34)CC2)cc1,16.3 µM (active),–
Cc1cc(Cl)nc(NC(=O)Nc2cccc(Cl)c2)n1,–,20.8% (inactive)
O=C(Nc1cnn(Cc2ccc(F)cc2)c1)c1cnn2c(C(F)F)cc(-c3ccccc3)nc12,–,42.8% (inactive)
CC(C)(C)c1cccc(S(=O)(=O)N2CCN(c3nc(-c4cccs4)nc4ccccc34)CC2)c1,1.63 µM (active),–
O=S(=O)(c1ccc2ccccc2c1)N1CCN(c2nc(-c3cccs3)nc3ccccc23)CC1,0.326 µM (active),–
S=C(NCCCc1cnc[nH]1)NCCCN(Cc1ccc(Cl)c(Cl)c1)c1ccccn1,7.29 µM (active),–
Cc1ccc(S(=O)(=O)N2CCN(c3nc(-c4ccco4)nc4ccccc34)CC2)cc1,1.01 µM (active),–
S=C(NCCCc1cnc[nH]1)NCCCN(Cc1ccc(Cl)c(Cl)c1)c1ccc(Br)cn1,650 nM (active) and 579 nM (active),–
CCCCNC(=S)NCCCN(Cc1ccc(Cl)c(Cl)c1)c1ccc(Br)cn1,–,-6.05% (inactive)
S=C(NCCCc1cnc[nH]1)NCCN(Cc1ccc(Cl)c(Cl)c1)c1ccc(Br)cn1,2.06 µM (active),–
CC(=O)NCCCN(Cc1ccc(Cl)c(Cl)c1)c1ccc(Br)cn1,–,0.436% (inactive)
CC(C)(C)C(=O)OCCNc1nc(-c2ccccc2)nc2ccccc12,1.42 µM (active),–
Cc1cccc(NC(=S)Nc2cccc(C)n2)n1,–,11.5% (inactive)

Compound,Potency,"activity change, negative = inhibition"
COc1cccc(CN(C)c2nc(-c3cccs3)nc3ccccc23)c1,2.01 µM (active),–
O=S(=O)(c1ccc(C(F)(F)F)cc1)N1CCN(c2nc(-c3cccs3)nc3ccccc23)CC1,2.53 µM (active),–
Cc1ccccc1-c1nccc(NCc2cccs2)n1,15.8 µM (active),–
O=C(c1ccccc1)N1CCN(c2nc(-c3cccs3)nc3ccccc23)CC1,1.42 µM (active),–
Cc1cc(C)cc(N(CC(=O)Nc2cccc(C)c2C)S(=O)(=O)c2c(C)[nH]c(=O)[nH]c2=O)c1,3.26 µM (active),–
Cc1cc2[nH]c(=O)c(=O)[nH]c2cc1S(=O)(=O)N1CCN(c2cccc(C(F)(F)F)c2)CC1,5.17 µM (active),–
CCOC(=O)c1ccccc1S(=O)(=O)N1CCN(c2nc(-c3cccs3)nc3ccccc23)CC1,0.366 µM (active),–
O=S(=O)(c1ccc2c(c1)OCO2)N1CCN(c2nc(-c3cccs3)nc3ccccc23)CC1,0.291 µM (active),–
O=S(=O)(c1ccccc1)N1CCN(c2nccc(-c3cccs3)n2)CC1,–,-3.77% (inactive)
Cc1ccc(S(=O)(=O)N2CCN(c3nc(-c4cccs4)nc(C)c3C)CC2)cc1,2.84 µM (active),–
O=S(=O)(c1ccc(F)cc1)N1CCN(c2nc(-c3ccccc3)nc3ccccc23)CC1,6.51 µM (active),–
CS(=O)(=O)N1CCN(c2nc(-c3cccs3)nc3ccccc23)CC1,11.4 µM (active),–
NC(=NCCCCCCN=C(N)/N=C(\N)Nc1ccc(Cl)cc1)/N=C(\N)Nc1ccc(Cl)cc1,11.6 µM (active) and 18.3 µM (active) and 16.3 µM (active),–
O=S(=O)(c1cccnc1)N1CCN(c2nc(-c3cccs3)nc3ccccc23)CC1,3.18 µM (active),–
O=C(Nc1ccccc1)Nc1ccccc1,inactive,–
CC(C)(C)C(=O)OCCNc1nc(-c2cccs2)nc2ccccc12,1.46 µM (active),–
CC(C)(C)c1ccc(S(=O)(=O)N2CCN(c3nc(-c4cccs4)nc4ccccc34)CC2)cc1,1.3 µM (active) and 1.46 µM (active),–
CCCCN(CCCN)c1ccc(Br)cn1,–,-10.7% (inactive)
CCN(Cc1ccccc1)c1ccc(Br)cn1,–,-10.6% (inactive)
Cc1ccc(S(=O)(=O)N2CCN(c3nc(-c4cccs4)cc4ccccc34)CC2)cc1,3.26 µM (active),–
